Dicer inh = inhibitors of Dicer pre-microRNA processing, primary screen, biochemical, cat-ELCCA, chemiluminescence | cat-ELCCA pre-miR-21 Dicer processing; stronger effect = higher value | z-score at 25 µM | Endoribonuclease Dicer (Homo sapiens), Q9UPY3 | 6% of 47,000 active; in the data active = z-score above about 3, passing the limit was not always enough;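 also: plate controls were vehicle for no effect and no enzyme for full effect; higher signal means more uncleaved substrate so more Dicer inhibition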
Starred values were filed as active, the others as inactive. The full list was thinned out, with hits kept by preference.

SMILES	Dicer inh
CCOC(=O)CCCCCN1C(=O)S/C(=C/c2ccc(OC)cc2)C1=S	0.37
CCCc1c(C)c(C#N)c2nc3ccccc3n2c1NCCCn1ccnc1	-1.9
CC(C)(C)Sc1ccc(C(=O)N(Cc2ccc3c(c2)OCO3)c2ccc(F)cc2)cc1[N+](=O)[O-]	-1.1
O=C(CN1C2=NCCN2c2ccccc21)c1ccc(Cl)cc1	0
Cc1c(C(=O)/C=C/N(C)C)sc(=S)n1CCc1ccc(Cl)cc1	3.2*
COC(=O)c1ccc2ncccc2c1	-0.59
Cc1cc(C)c(S(=O)(=O)Nc2cccc3cccnc23)c(C)c1	4.5*
CCOc1ccc(-c2nc(-c3ccc(OC)cc3)no2)cc1OCC	1.6
Cc1nn2c(-c3cccc(NS(=O)(=O)c4ccc(Cl)cc4)c3)nnc2c2ccccc12	2.5
O=C(O)CCC(=O)NCc1csc2ccc(Cl)cc12	-1.4
O=c1[nH][nH]c2c1cnc1c(F)cc(F)cc12	-0.24
CSc1nc(-c2ccco2)nn1C(=O)c1ccc(C)cc1	3.2*
N[C@@H](Cc1c[nH]c2ccccc12)C(=O)O	-1.1
Cc1nn2c(c1-c1ccccc1)N=C(c1ccco1)CC2c1ccco1 (stereo unspecified)	3.3*
Cc1cc(O)ccc1Nc1nc(-c2cccnc2)cs1	1.9
CC(C)(CC(=O)O)CC(=O)Nc1ccc(Br)c(C(F)(F)F)c1	0.37
CC(C)c1nnc(NC(=O)C2c3ccccc3Oc3ccccc32)s1	0.88
CCOC(=O)c1c(NC(=O)c2ccncc2)sc2c1CC(C)(C)OC2	1.9
CN1CCN(CCCN2C(=O)CSC2c2ccccc2)CC1 (stereo unspecified)	0.68
CNc1nc2c([nH]1)c(=O)n(C)c(=O)n2C	-1.5
Brc1ccc2c(c1)c1ccccc1n2CN1CCCCC1	2.1
CCOC(=O)NC(=S)NCCc1c[nH]c2ccccc12	1
CC(C)(C)NC(=S)N/N=C/c1ccccc1O	5.7
COc1ccc(-c2c(C)nn3c(-c4ccccc4)cc(C)nc23)cc1OC	2.2
COC(=O)c1cc(/C=N/NS(=O)(=O)c2ccc(C)cc2)cn1C	-2.3
SMILES	Dicer inh
CCOC(=O)CN1C(=O)C(O)(CC(=O)c2cccc(Br)c2)c2ccccc21 (stereo unspecified)	67
CCc1ccc(S(=O)(=O)Nc2ccc(-c3cn4cccc(C)c4n3)cc2)cc1	7.2*
Cc1cc(=O)oc2cc(OS(=O)(=O)c3cc(Cl)c(Cl)cc3Cl)c(Cl)cc12	2.9
O=C(Nc1nc(-c2ccc(F)c(F)c2)cs1)Nc1ccc(Cl)cc1Cl	1.5
Cn1c(Cc2ccccc2)nc2c(c1=O)C1(CCCCC1)Cc1ccccc1-2	-1.6
CCOC(=O)c1c(S(=O)(=O)N2CCSC2C(=O)OC)c(-c2ccccc2)n(-c2ccccc2)c1C (stereo unspecified)	1.5
CCSCCOC(=O)C1=C(C)NC2=C(C(=O)CC(C)(C)C2)C1c1ccsc1 (stereo unspecified)	11
CC(C)NC(=S)Nc1cccc2ccccc12	6.1*
Cc1ccc2oc(C(F)(F)F)cc(=O)c2c1	3.5*
CCOC(=O)CO/N=C/c1c(Cl)cccc1Cl	0.66
CCOC(=O)C1=C(C)NC2=C(C(=O)CCC2)C1c1cc2c(cc1Cl)OCO2 (stereo unspecified)	0.09
Cc1ccc(N2C(=O)C3ON(c4ccccc4)C(c4ccncc4)C3C2=O)cc1Cl (stereo unspecified)	0
CCc1nc(C)cn1S(=O)(=O)c1cc(C(C)C)c(C)cc1OC	-0.18
COc1cc2ncnc(NCCO)c2cc1OC	-1.4
CCOC(=O)C1=C(C)NC2=C(C(=O)CC(C)(C)C2)C1c1ccc(OC)cc1 (stereo unspecified)	-1.1
Cc1ccc(S(=O)(=O)CCSC2=CC(=O)CC(C)(C)S2)cc1	-3.2
CCOC(=O)C(NC(=O)CC)(Nc1ccc(F)c(F)c1F)C(F)(F)F (stereo unspecified)	1.2
CSc1ccc(-c2ncnn2-c2cccc(Cl)c2)cc1	0.28
CCOc1ccc(-n2nc3ccc(N)cc3n2)cc1	-3.8
O=C(O)c1ccccc1NS(=O)(=O)c1ccc2c3c(cccc13)C(=O)S2	-0.85
O=C(c1cc2n(n1)C(C(F)(F)F)CC(c1ccc(Cl)cc1)N2)N1CCOCC1 (stereo unspecified)	0.29
COc1ccc(OC(=O)N2CCOCC2)cc1	5*
CC(C)(C)NNC(=O)c1ccccc1N	-1.3
Fc1cccc(Cl)c1CSc1nc2ccccc2[nH]1	-0.38
O=C(/C=C/Nc1ccc(Cl)cc1Cl)C(F)(F)F	0.11
SMILES	Dicer inh
CCOc1ccc(N2CCn3c2nc2c3c(=O)n(CC(=O)O)c(=O)n2C)cc1	1.7
CCOc1ccc(C(Nc2ccccn2)c2ccc3ccc(C)nc3c2O)cc1 (stereo unspecified)	-2.3
CCOC(=O)CSc1nc2sc3c(c2c(=O)n1-c1ccc(OC)cc1)CCC3	1.1
COc1ccc(-c2nc3cc(N)ccc3o2)cc1OC	2.5
Cc1ccc(N2C(=O)C3C4C=CC(CO)(O4)C3C2=O)cc1Br (stereo unspecified)	-0.21
COc1cccc(OCCCCCN2CCCCC2)c1	1.3
Cc1ccc(S(=O)(=O)C(CC(=O)c2ccc(F)cc2)c2ccco2)cc1 (stereo unspecified)	3.2*
c1ccc(-c2nsc(N3CCCC3)n2)cc1	3*
Cc1cc2n(n1)C(c1cccc(O)c1O)Nc1ccccc1-2 (stereo unspecified)	21*
COC(=O)c1sc(SC)c(S(=O)(=O)C(C)C)c1N/N=C(\C#N)S(=O)(=O)C(C)C	-1.1
COc1ccc(NS(=O)(=O)c2ccc3c4c(cccc24)C(=O)N3)cc1	0.18
O=C(O)CCCNS(=O)(=O)c1ccc(Cl)cc1	1.2
Clc1ccc(Cc2nn3c(-c4ccccc4)nnc3s2)cc1	1.5
COC(=O)C1=C(C)NC2=C(C(=O)c3ccccc32)C1c1ccc(-c2ccc(Cl)cc2)o1 (stereo unspecified)	3.6*
CC1C2=C(CC(C)(C)CC2=O)OC2=C1C(=O)CC(C)(C)C2	-2.8
O=C(NNc1nccc(C(F)(F)F)n1)c1cc(C(F)(F)F)cc(C(F)(F)F)c1	0.69
COCCOC(=O)c1c(C)oc2ccc(NS(=O)(=O)c3cccc4ccccc34)cc12	0.82
O=C(Cn1cc(C(=O)c2ccco2)c2ccccc21)NCC1CCCO1 (stereo unspecified)	-1.4
C=CCC(C)(CC=C)NS(=O)(=O)c1ccc(C)cc1	1.1
CC(C)Cn1c(NCc2ccco2)nc2c1c(=O)[nH]c(=O)n2C	4.5*
O=C1C(=O)N(CCCn2ccnc2)C(c2cccc(Br)c2)/C1=C(\O)c1ccccc1 (stereo unspecified)	0.15
CC1(C)C=Cc2cc(/C(N)=N/O)ccc2O1	0.53
COc1cc2c(cc1OC)C(=O)N(Cc1c(Cl)cccc1Cl)CC2	-0.66
O=c1oc(Nc2ccccc2)nc2ccccc12	3.6*
O=C(Oc1ccc(Cl)cc1)c1sc2sccc2c1Cl	0.21
c1ccc(-c2cn3c4ccccc4n(CCN4CCOCC4)c3n2)cc1	4.1*
CC(C)c1ccc(N2C(=O)/C(=C/N(C)C)SC2=S)cc1	0.36

Screening data: PubChem BioAssay, Center for Chemical Genomics, University of Michigan
